# Hit rate of the full screen: of about 370,000 compounds, about 6,800 (1.8%) were called active. The sample as a whole holds a higher share of actives than the screen did. A number with no mark means an inactive call.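 How the source made its calls: active means activation above a cutoff set at the mean of all screened compounds plus 3 SD (cut at about 10% in these data); inactive means the rest.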
# Tested on: Nuclear hormone receptor DAF-12 (Heterodera glycines), GAL4 fusion
# Experiment: hgDAF-12 GAL4 fusion reporter activation – cell-based, luminescence, HEK293, UAS-luciferase, primary screen (AID 687014);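 further: 0% = DMSO wells and 100% = sodium butyrate wells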
# Settings: HEK293 GAL4-hgDAF12 UAS-luciferase reporter, agonist luminescence; at 6.8 µM; stronger effect = higher value; normalized to butyrate control
row,SMILES,activation
1,Nc1ncnc2c1ncn2C1OC(CO)CC1O (centres undefined),-1.31%
2,CC(C)C[C@H](NC(=O)CC1CCCC1)C(=O)N1CCC[C@H]1C(=O)NCc1ccccc1,-4.65%
3,Cc1cc(Br)cn2c(Cc3ccccc3C(F)(F)F)c(-c3ccc(C#N)cc3)nc12,-0.23%
4,COC(=O)[C@]12C[C@H](CC(=O)NCc3ccccc3)C(=O)N(CCc3ccc(OC)c(OC)c3)C1=C[C@H](C(C)(C)C)O[C@@H]2C,0.98%
5,CC(C)c1ccc(C(=O)NCCCc2ccccc2)cc1,9.47%
6,CC(=O)c1ccc(OC(=O)N2CCOCC2)cc1,1.11%
7,COc1ccc(Nc2nc(-c3ccccc3)cs2)cc1,22.4% (active)
8,C=CCN1C(=O)[C@@H](CC(=O)NCCCOCCCC)[C@]2(C(=O)OCC)CCCCC/C=C/12,-2.8%
9,COc1cccc(C(O)Cc2nc3ccccc3n2C)c1OC (centres undefined),3.91%
10,Cc1ccc(-n2c(COc3ccccc3)nnc2SCC(=O)Nc2ccc3c(c2)OCCO3)cc1,-0.21%
11,O=C(NCCCN1CCOCC1)c1cnn2c(-c3ccccc3)cc(-c3ccccc3)nc12,-2.14%
12,COC(=O)[C@]12C[C@H](CC(=O)NCc3ccccc3)C(=O)N(CCC3=CCCCC3)C1=C[C@H](C(C)C)O[C@@H]2C1CC1,2%
13,COc1cc(C(=O)Nn2c(O)c(C3=c4ccccc4=NC3=O)sc2=S)ccc1O,5.04%
14,COc1ccc([C@H]2OC(=O)C[C@H]2C(=O)N2CCN(c3ccccc3F)CC2)cc1OC,0.07%
15,N#Cc1ccc(OC[C@@H](O)CN2CCC(C(O)(c3ccccc3)c3ccccc3)CC2)c(F)c1,-0.04%
16,OC(c1ccccc1)c1nc(-c2cnc3ccccc3c2)cs1 (centres undefined),22.6% (active)
17,CC(=NCC1CCCO1)c1c(O)[nH]c(=O)[nH]c1=O (centres undefined),-2.34%

row,SMILES,activation
1,CCOC(=O)c1c(NC(C)=O)sc2c(O)c(Br)ccc12,1.29%
2,C[N+](C)(C)CCNC(=O)c1c[nH]c2ccccc12,0.11%
3,O=C(CNC(=O)c1ccc2ccccc2c1)Nc1ncccc1O,4.2%
4,O=S(=O)(c1ccc2c(c1)OCCCO2)N1CCN(S(=O)(=O)c2c(F)cccc2F)CC1,3.46%
5,O=C(Nc1nc2ccc(Cl)cc2s1)c1cc(-c2ccc(Cl)cc2)nc2ccccc12,-1.16%
6,CCOC(=O)CNC(=O)N(C)[C@H]1C[C@H]2c3[nH]c4c(-c5ccc6c(c5)OCO6)cccc4c3CCN2C(=O)[C@H]1[C@H](C)O,-1.8%
7,COc1ccccc1CCn1cnc(-c2ccccc2)c1C(C)C,-2.29%
8,Cc1nc(N2CCOCC2)sc1C(=O)NN,-4.56%
9,O=C(c1cc(-c2cccs2)on1)N1CCCCC1,10.8% (active)
10,C=CCN(Cc1ccc2c(c1)OCO2)C(C#CC1CC1)C(C)(C)C (centres undefined),0.18%
11,COc1ccc2nc(SCc3ccccc3)nc(C)c2c1,16.3% (active)
12,C=CCN=C1NC(c2ccccc2)C(C(=O)OC)=C(C)N1Cc1ccc(C(F)(F)F)cc1 (centres undefined),0.51%
13,O=c1oc(/C=C/c2ccccc2)nc2ccccc12,16% (active)
14,CCCc1cc(=O)[nH]c2nnc(SCC(=O)Nc3nnc(SCC)s3)n12,1.68%
15,COC(=O)c1cccc(Cn2ccc3ccc(-c4ccc5ccn(C(=O)c6ccccc6C)c5c4)cc32)c1,0.42%
16,COc1ccc(C(=O)OCCN2CCN(C3CN(Cc4cn(Cc5ccccc5F)nn4)S(=O)(=O)C3)CC2)cc1OC (centres undefined),-1.46%
17,COc1ccc(-n2c(SCC(=O)Nc3ccc(C)c(Cl)c3)nc3ccccc3c2=O)cc1,-4.03%

# — PubChem BioAssay AID687014 (The Scripps Research Institute Molecular Screening Center, 2013)
